Laboratory results taken from the supplement of paper PMC10037445.
In all, about 2,900 compounds were measured (“NF-kB SEAP reporter activity, fold change vs agonist alone”: median about 0.99, highest 2% from about 2.6 on). Only a selection was taken, and the highest values are over-represented in it overall.

Legend:
RAW-Dual [1] = test: NF-kB SEAP reporter activity, fold change vs agonist alone; higher = enhanced NF-kB activity; settings: library stock concentration (final ~1000-fold dilution): 10 mM
In short: (§1)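 RAW-Dual macrophages (50,000 cells/well in DMEM, 384-well plates) received 50 nL of library stock by pin tool, then a PRR agonist 1 h later, and were kept at 37 °C, 5% CO2. After 20 hours, supernatant was read for IRF by QuantiLuc luminescence and for NF-κB by QuantiBlue absorbance at 620 nm. Reporter activity is fold change over agonist-alone wells. Cytotoxic wells had IncuCyte confluency below 70% of agonist controls in both mask sets.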

RAW-Dual [2] = test: NF-kB SEAP reporter activity, fold change vs agonist alone; cytotoxicity flag (confluency mask): not cytotoxic; higher = enhanced NF-kB activity
In short: as §1

RAW-Dual [3] = test: NF-kB SEAP reporter activity, fold change vs agonist alone; cytotoxicity flag (confluency mask): cytotoxic (confluency <70% of control); higher = enhanced NF-kB activity
In short: as §1

[4] = cytotoxicity flag (confluency mask): not cytotoxic, agonist: Imiquimod (TLR7) […]
[5] = cytotoxicity flag (confluency mask): not cytotoxic, agonist: MPLA (TLR4) […]
[6] = agonist: ODN 1826 (TLR9) 0.5 ug/mL
[7] = agonist: Pam2CSK4 (TLR2/6) 0.1 ug/mL
[8] = agonist: Pam3CSK4 (TLR2/1) 0.1 ug/mL
[9] = cytotoxicity flag (confluency mask): cytotoxic (confluency <70% of control), agonist: Imiquimod (TLR7) […]
[10] = cytotoxicity flag (confluency mask): cytotoxic (confluency <70% of control), agonist: MPLA (TLR4) […]

## Clc1ccc(N/N=C(\c2ccccc2)c2ccccn2)nc1
RAW-Dual [1]; [4]
  NF-kB SEAP reporter activity: 1.5
RAW-Dual [1]; [5]
  NF-kB SEAP reporter activity: 2.77

## NC(=O)c1ccccn1
RAW-Dual [1]; [5]
  NF-kB SEAP reporter activity: 1.08

## C=C1CC23CCC4C(C)(C(=O)O)CCCC4(C)C2CCC1C3 (stereo not given)
RAW-Dual [1]; [4]
  NF-kB SEAP reporter activity: 0.739
RAW-Dual [1]; [5]
  NF-kB SEAP reporter activity: 0.753

## C=C1CC23CCC4C(C)(C(=O)O)CCCC4(C)C2CCC1C3 (stereo not given) (library stock concentration (final ~1000-fold dilution): 10 mM)
RAW-Dual [2]; agonist: LPS (TLR4) 0.1 ug/mL
  NF-kB SEAP reporter activity: 0.821
RAW-Dual [2]; [6]
  NF-kB SEAP reporter activity: 0.749
RAW-Dual [2]; [7]
  NF-kB SEAP reporter activity: 0.65
RAW-Dual [2]; [8]
  NF-kB SEAP reporter activity: 0.646

## COc1ccc(CCCOC(Cn2ccnc2)c2ccc(OC)cc2)cc1.Cl (stereo not given) (library stock concentration (final ~1000-fold dilution): 10 mM)
RAW-Dual [2]; agonist: LPS (TLR4) 0.1 ug/mL
  NF-kB SEAP reporter activity: 0.82
RAW-Dual [2]; [6]
  NF-kB SEAP reporter activity: 0.588
RAW-Dual [2]; [7]
  NF-kB SEAP reporter activity: 0.572
RAW-Dual [2]; [8]
  NF-kB SEAP reporter activity: 0.84

## COc1ccc(CCCOC(Cn2ccnc2)c2ccc(OC)cc2)cc1.Cl (stereo not given)
RAW-Dual [1]; [4]
  NF-kB SEAP reporter activity: 0.901
RAW-Dual [1]; [5]
  NF-kB SEAP reporter activity: 1.28

## Cl.Cn1cc(C(=O)Nc2ccc3c(c2)OCCO3)c2ccccc2c1=O (library stock concentration (final ~1000-fold dilution): 10 mM)
RAW-Dual [2]; agonist: LPS (TLR4) 0.1 ug/mL
  NF-kB SEAP reporter activity: 2.21
RAW-Dual [2]; [6]
  NF-kB SEAP reporter activity: 1.48
RAW-Dual [2]; [7]
  NF-kB SEAP reporter activity: 1.09
RAW-Dual [2]; [8]
  NF-kB SEAP reporter activity: 1.29

## Cl.Cn1cc(C(=O)Nc2ccc3c(c2)OCCO3)c2ccccc2c1=O
RAW-Dual [1]; [4]
  NF-kB SEAP reporter activity: 1.2
RAW-Dual [1]; [5]
  NF-kB SEAP reporter activity: 1.41

## COc1cc(C(=O)O)ccc1NC(=O)C1NC(CC(C)(C)C)C(C#N)(c2ccc(Cl)cc2F)C1c1cccc(Cl)c1F (stereo not given)
RAW-Dual [1]; [4]
  NF-kB SEAP reporter activity: 0.74
RAW-Dual [1]; [5]
  NF-kB SEAP reporter activity: 0.697

## CC(C)(C)CC1NC(C(=O)NC2CCC(O)CC2)C(c2cccc(Cl)c2F)C12C(=O)Nc1cc(Cl)ccc12 (stereo not given) (library stock concentration (final ~1000-fold dilution): 10 mM)
RAW-Dual [3]; agonist: LPS (TLR4) 0.1 ug/mL
  NF-kB SEAP reporter activity: 3.05
RAW-Dual [3]; [6]
  NF-kB SEAP reporter activity: 2.82
RAW-Dual [3]; [7]
  NF-kB SEAP reporter activity: 0.884
RAW-Dual [3]; [8]
  NF-kB SEAP reporter activity: 1.21

## COc1cc(C(=O)O)ccc1NC(=O)C1NC(CC(C)(C)C)C(C#N)(c2ccc(Cl)cc2F)C1c1cccc(Cl)c1F (stereo not given) (library stock concentration (final ~1000-fold dilution): 10 mM)
RAW-Dual [2]; agonist: LPS (TLR4) 0.1 ug/mL
  NF-kB SEAP reporter activity: 0.272
RAW-Dual [2]; [6]
  NF-kB SEAP reporter activity: 0.436
RAW-Dual [2]; [7]
  NF-kB SEAP reporter activity: 0.145
RAW-Dual [2]; [8]
  NF-kB SEAP reporter activity: 0.285

## CC(C)(C)CC1NC(C(=O)NC2CCC(O)CC2)C(c2cccc(Cl)c2F)C12C(=O)Nc1cc(Cl)ccc12 (stereo not given)
RAW-Dual [1]; [9]
  NF-kB SEAP reporter activity: 1.55
RAW-Dual [1]; [10]
  NF-kB SEAP reporter activity: 2.25

## CC(=O)OC1(C(C)=O)CCC2C3C=C(Cl)C4=CC(=O)C5CC5C4(C)C3CCC21C (stereo not given) (library stock concentration (final ~1000-fold dilution): 10 mM)
RAW-Dual [2]; agonist: LPS (TLR4) 0.1 ug/mL
  NF-kB SEAP reporter activity: 1.2
RAW-Dual [2]; [6]
  NF-kB SEAP reporter activity: 1.01
RAW-Dual [2]; [7]
  NF-kB SEAP reporter activity: 0.777
RAW-Dual [2]; [8]
  NF-kB SEAP reporter activity: 1.08

## CC(=O)OC1(C(C)=O)CCC2C3C=C(Cl)C4=CC(=O)C5CC5C4(C)C3CCC21C (stereo not given)
RAW-Dual [1]; [4]
  NF-kB SEAP reporter activity: 1.26
RAW-Dual [1]; [5]
  NF-kB SEAP reporter activity: 1.21

## C[C@H]1[C@@H](O)O[C@@H]2OC3(C)CC[C@H]4[C@H](C)CC[C@@H]1[C@@]24OO3
RAW-Dual [1]; [4]
  NF-kB SEAP reporter activity: 1.32
RAW-Dual [1]; [5]
  NF-kB SEAP reporter activity: 1.97

## CC1CCC2C(C)C(OC(=O)CCC(=O)O)OC3OC4(C)CCC1C32OO4 (stereo not given) (library stock concentration (final ~1000-fold dilution): 10 mM)
RAW-Dual [2]; agonist: LPS (TLR4) 0.1 ug/mL
  NF-kB SEAP reporter activity: 5.12
RAW-Dual [2]; [6]
  NF-kB SEAP reporter activity: 1.67
RAW-Dual [2]; [7]
  NF-kB SEAP reporter activity: 1.02
RAW-Dual [2]; [8]
  NF-kB SEAP reporter activity: 1.44

## CC1CCC2C(C)C(OC(=O)CCC(=O)O)OC3OC4(C)CCC1C32OO4 (stereo not given)
RAW-Dual [1]; [4]
  NF-kB SEAP reporter activity: 1.84
RAW-Dual [1]; [5]
  NF-kB SEAP reporter activity: 2.5

## C[C@H]1[C@@H](O)O[C@@H]2OC3(C)CC[C@H]4[C@H](C)CC[C@@H]1[C@@]24OO3 (library stock concentration (final ~1000-fold dilution): 10 mM)
RAW-Dual [2]; agonist: LPS (TLR4) 0.1 ug/mL
  NF-kB SEAP reporter activity: 3.41
RAW-Dual [2]; [6]
  NF-kB SEAP reporter activity: 1.13
RAW-Dual [2]; [7]
  NF-kB SEAP reporter activity: 1.1
RAW-Dual [2]; [8]
  NF-kB SEAP reporter activity: 0.848

## Nc1nonc1/C(=N\O)Nc1ccc(F)c(Cl)c1 (library stock concentration (final ~1000-fold dilution): 10 mM)
RAW-Dual [2]; agonist: LPS (TLR4) 0.1 ug/mL
  NF-kB SEAP reporter activity: 1.01
RAW-Dual [2]; [6]
  NF-kB SEAP reporter activity: 0.882
RAW-Dual [2]; [7]
  NF-kB SEAP reporter activity: 0.938
RAW-Dual [2]; [8]
  NF-kB SEAP reporter activity: 0.585

## Nc1nonc1/C(=N\O)Nc1ccc(F)c(Cl)c1
RAW-Dual [1]; [4]
  NF-kB SEAP reporter activity: 0.904
RAW-Dual [1]; [5]
  NF-kB SEAP reporter activity: 0.933

## COc1ccc2cc1Oc1ccc(cc1)CC1c3c(cc4c(c3Oc3cc5c(cc3OC)CCN(C)C5C2)OCO4)CCN1C (stereo not given)
RAW-Dual [1]; [9]
  NF-kB SEAP reporter activity: 1.58
RAW-Dual [1]; [10]
  NF-kB SEAP reporter activity: 2.32

## COc1ccc2cc1Oc1ccc(cc1)CC1c3c(cc4c(c3Oc3cc5c(cc3OC)CCN(C)C5C2)OCO4)CCN1C (stereo not given) (library stock concentration (final ~1000-fold dilution): 10 mM)
RAW-Dual [3]; agonist: LPS (TLR4) 0.1 ug/mL
  NF-kB SEAP reporter activity: 1.44
RAW-Dual [3]; [6]
  NF-kB SEAP reporter activity: 0.251
RAW-Dual [3]; [7]
  NF-kB SEAP reporter activity: 1.42
RAW-Dual [3]; [8]
  NF-kB SEAP reporter activity: 1.01

## CN1CCN(Cc2ccc(NC(=O)Nc3ccc(Oc4ccnc(N)n4)cc3)cc2C(F)(F)F)CC1
RAW-Dual [1]; [9]
  NF-kB SEAP reporter activity: 0.146
RAW-Dual [1]; [10]
  NF-kB SEAP reporter activity: 0.248

## CN1CCN(Cc2ccc(NC(=O)Nc3ccc(Oc4ccnc(N)n4)cc3)cc2C(F)(F)F)CC1 (library stock concentration (final ~1000-fold dilution): 10 mM)
RAW-Dual [3]; agonist: LPS (TLR4) 0.1 ug/mL
  NF-kB SEAP reporter activity: 0.293
RAW-Dual [3]; [6]
  NF-kB SEAP reporter activity: 0.197
RAW-Dual [3]; [7]
  NF-kB SEAP reporter activity: 0.0678
RAW-Dual [3]; [8]
  NF-kB SEAP reporter activity: 0.129

## OC1C=C2CCN3Cc4cc5c(cc4C(C1O)C23)OCO5 (stereo not given)
RAW-Dual [1]; [9]
  NF-kB SEAP reporter activity: 2.07
RAW-Dual [1]; [10]
  NF-kB SEAP reporter activity: 1.61

## OC1C=C2CCN3Cc4cc5c(cc4C(C1O)C23)OCO5 (stereo not given) (library stock concentration (final ~1000-fold dilution): 10 mM)
RAW-Dual [3]; agonist: LPS (TLR4) 0.1 ug/mL
  NF-kB SEAP reporter activity: 1.54
RAW-Dual [3]; [6]
  NF-kB SEAP reporter activity: 1.05
RAW-Dual [3]; [7]
  NF-kB SEAP reporter activity: 0.33
RAW-Dual [3]; [8]
  NF-kB SEAP reporter activity: 0.552
